Z-score and composite z-score data for eight compounds are collected here from PubChem BioAssay.

Active and inactive are the calls of the source. Unless noted, how the calls were made is not given here.

Assay [1] in a line: compound effects on lung adenocarcinoma cell viability – A549, calcein-AM fluorescence, 48 h, basal, profiling panel (AID 1162). Further: test concentration not given here. The conditions noted are these: higher = more signal.
The nature of assay [2]: compound effects on differentiated 3T3-L1 adipocyte viability – cell-based, 3T3-L1 adipocytes, calcein-AM fluorescence, 48 h, basal, profiling panel (AID 1163). Further: test concentration not given here. The following applies: 3T3-L1 adipocytes viability, higher = more signal.
Assay [3] can be described thus: compound effects on hepatocellular carcinoma cell viability – HepG2, calcein-AM fluorescence, 48 h, basal, profiling panel (AID 1164). Further: test concentration not given here. The following applies: higher = more signal.
The nature of assay [4]: compound effects on multiple myeloma cell viability – MM1S, calcein-AM fluorescence, 48 h, basal, profiling panel (AID 1165).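 Further: viability of MM1S multiple myeloma cells under basal unstimulated conditions; test concentration not given here.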 The following applies: higher = more signal.
A short description of assay [5]: calcein-AM signal in unstimulated myeloma cells – cell-based, calcein-AM fluorescence, 48 h, PK04 Diversity Set, profiling panel (AID 1166).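 Further: cells grown under basal conditions without added stimulus; test concentration not given here.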 The following applies: RPMI8226 myeloma viability, higher = more signal.
Assay [6] can be described thus: JC-1 mitochondrial signal, unstimulated HepG2 cells – cell-based, JC-1 fluorescence, 24 h, 100 nL compound, profiling panel (AID 1167). Further: test concentration not given here. The following applies: HepG2 mitochondrial potential, higher = more signal.
Assay [7] is described as follows: JC-1 mitochondrial signal, unstimulated adipocytes – cell-based, JC-1 fluorescence, 3T3-L1 adipocytes, 24 h, 100 nL compound, profiling panel (AID 1168). Further: test concentration not given here. The conditions noted are these: JC-1 mitochondrial fluorescence, higher = more signal, called active from +8 up or from −8 down.
Assay [8] in a line: JC-1 mitochondrial signal, unstimulated myeloma cells – cell-based, JC-1 fluorescence, RPMI8226, 24 h, 100 nL compound, profiling panel (AID 1169). Further: test concentration not given here. The following applies: JC-1 mitochondrial potential fluorescence, higher = more signal.
Assay [9] is described as follows: JC-1 mitochondrial signal, unstimulated MM1S myeloma – cell-based, JC-1 fluorescence, 24 h, 100 nL compound, profiling panel (AID 1170). Further: test concentration not given here. The following applies: MM1S mitochondrial potential, higher = more signal.
The nature of assay [10]: resazurin metabolic signal in A549 cells – cell-based, resazurin fluorescence, 24 h, PK04 Diversity Set, profiling panel (AID 1171). Further: test concentration not given here. The following applies: A549 viability, higher = more signal, called active from +8 up or from −8 down. A general note: Resazurin is reduced to fluorescent resorufin, in cell work by metabolically active cells.
Assay [11] is described as follows: resazurin metabolic signal in HepG2 cells – cell-based, resazurin fluorescence, 24 h, PK04 Diversity Set, profiling panel (AID 1172). Further: test concentration not given here. The conditions noted are these: HepG2 viability, higher = more signal.
Assay [12] can be described thus: budding yeast growth changes without added modifier – OD600, strain BY4716, 24 h, basal condition, primary screen (AID 1173). The conditions noted are these: S. cerevisiae BY4716 growth, OD600, 24 h; higher = more signal, called active from +8 up or from −8 down.
Assay [13] can be described thus: viability profiling in MM1S myeloma cells – cell-based, resazurin fluorescence, basal, 24 h, PK04 Diversity Set, profiling panel (AID 1174). Further: test concentration not given here. The conditions noted are these: higher = more signal, called active from +8 up or from −8 down.
For assay [14], the target named is Dihydroorotate dehydrogenase (quinone), mitochondrial (Plasmodium falciparum (isolate 3D7)) (UniProt Q08210). In words: inhibition of P. falciparum DHODH – biochemical, C-terminal His tag, absorbance 600 nm, primary screen (AID 1175).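 Further: recombinant parasite enzyme with a five histidine tag at its C terminus; test concentration not given here.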 The conditions noted are these: PfDHODH enzyme, DCIP absorbance 600 nm; higher = more signal, called active from +8 up or from −8 down.

Assay [15] can be described thus: inhibition of PAO1 biofilm formation – strain PAO1, LB-PBS medium, absorbance 600 nm, primary screen (AID 1176). Further: test concentration not given here. The conditions noted are these: P. aeruginosa PAO1 growth/biofilm, A600, 12 h; higher = more signal.
A short description of assay [16]: growth modulation of vineyard yeast isolate – strain RM11-1a, OD600, basal, 24 h, primary screen (AID 1177).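 Further: cultures grown under basal conditions with no added stressor; test concentration not given here.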 The conditions noted are these: S. cerevisiae RM11-1a growth, OD600, 24 h; higher = more signal, called active from +8 up or from −8 down.
Assay [17] is described as follows: growth of efflux-deficient E. coli DRC39 – strain DRC39, OD650, 24 h, E. coli filamentation inducers, primary screen (AID 1178).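 Further: growth measured as culture turbidity by optical density at 650 nm; test concentration not given here.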 The conditions noted are these: E. coli DRC39 acrAB, higher = more signal, called active from +8 up or from −8 down.
The nature of assay [18]: growth of efflux-deficient E. coli DRC39 – strain DRC39, OD650, 48 h, E. coli filamentation inducers, primary screen (AID 1179).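 Further: screen aims at cell division blockers that make cells filament.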 The conditions noted are these: E. coli DRC39 delta-acrAB growth, higher = more signal, called active from +8 up or from −8 down.
The nature of assay [19]: viability profiling in RPMI8226 myeloma cells – cell-based, resazurin fluorescence, basal, 24 h, PK04 Diversity Set, profiling panel (AID 1180).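 Further: RPMI8826 multiple myeloma cell line at 5000 cells per well; test concentration not given here.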 The conditions noted are these: higher = more signal.
In assay [20] the target is E3 ubiquitin-protein ligase XIAP (Homo sapiens) (UniProt P98170). Kind of assay: small molecules binding XIAP protein – biophysical, small-molecule microarray, fluorescence 635 nm, primary screen (AID 1181).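 Further: score merges 667 nm emission and signal to noise over triplicate slides.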 The following applies: higher = more signal.
Sequence of E3 ubiquitin-protein ligase XIAP (Homo sapiens) (P98170 whole entry, looked up): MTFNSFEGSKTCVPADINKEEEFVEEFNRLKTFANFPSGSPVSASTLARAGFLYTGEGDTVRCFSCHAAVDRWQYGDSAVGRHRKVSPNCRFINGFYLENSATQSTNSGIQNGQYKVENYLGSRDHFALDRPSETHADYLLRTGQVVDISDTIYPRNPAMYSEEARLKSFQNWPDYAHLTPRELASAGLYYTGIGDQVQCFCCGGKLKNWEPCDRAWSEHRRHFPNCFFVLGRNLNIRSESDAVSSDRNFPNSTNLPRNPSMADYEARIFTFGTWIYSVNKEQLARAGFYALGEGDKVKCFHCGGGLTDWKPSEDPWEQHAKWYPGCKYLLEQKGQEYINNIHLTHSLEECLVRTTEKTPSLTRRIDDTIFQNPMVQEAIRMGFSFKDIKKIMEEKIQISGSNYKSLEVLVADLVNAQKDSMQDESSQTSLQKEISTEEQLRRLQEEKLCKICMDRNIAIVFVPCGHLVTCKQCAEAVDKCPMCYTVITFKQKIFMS

Sequence of Dihydroorotate dehydrogenase (quinone), mitochondrial (Plasmodium falciparum (isolate 3D7)) (Q08210 whole entry, looked up): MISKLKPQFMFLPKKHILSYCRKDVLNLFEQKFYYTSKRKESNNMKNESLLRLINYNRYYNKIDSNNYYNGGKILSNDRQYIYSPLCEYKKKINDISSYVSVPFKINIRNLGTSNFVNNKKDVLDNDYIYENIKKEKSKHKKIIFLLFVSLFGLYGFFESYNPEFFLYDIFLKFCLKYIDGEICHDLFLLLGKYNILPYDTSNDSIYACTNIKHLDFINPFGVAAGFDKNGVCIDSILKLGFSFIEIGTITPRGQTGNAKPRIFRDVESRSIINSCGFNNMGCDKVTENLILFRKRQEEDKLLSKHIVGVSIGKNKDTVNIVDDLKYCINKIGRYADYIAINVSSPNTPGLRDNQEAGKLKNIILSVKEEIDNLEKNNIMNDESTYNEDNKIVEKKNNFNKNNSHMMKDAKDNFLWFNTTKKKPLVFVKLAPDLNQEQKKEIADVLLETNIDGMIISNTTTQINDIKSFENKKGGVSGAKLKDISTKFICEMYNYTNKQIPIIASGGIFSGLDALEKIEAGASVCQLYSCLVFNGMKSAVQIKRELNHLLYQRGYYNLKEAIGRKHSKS

`COc1ccc(C#Cc2ccc3c(c2)[C@]2(C(=O)N3)[C@H](C(=O)Nc3nc4ccccc4s3)[C@H]3C(=O)O[C@H](c4ccccc4)[C@H](c4ccccc4)N3[C@@H]2c2ccccc2OCCO)cc1`: the z-score in assay [1] was 0.609; in [2], 1.61; in [3], 0.211; in assay [4], -0.708; in [5] it was -0.451; in [6] it was -2.79. The z-score in [7] was 3.69 (inactive); in assay [8] it was -1.03; in [9] it was -1.27; in assay [10] it was -0.801 (inactive); in [11] it was 0.154; in [12], 1.08 (inactive). The z-score in [13] was 0.303 (inactive); in assay [15], 2.69 (inactive); in assay [16], 1.66 (inactive); in assay [17], 0.82 (inactive); in [18] it was 0.413 (inactive); in assay [19] it was 1.5. Moreover, the composite z-score is -5.43 (inactive) in assay [14] and 0.0507 in [20].
For `CCN(CC)c1ccc(N2CC=CC34O[C@@H]5C=CCCOC(=O)C5[C@H]3C(=O)N(CCO)[C@@H]4C2=O)cc1` (stereo not given in full), the z-score is -0.126 in assay [1]; 1.11 in [2]; -0.618 in assay [3]; 0.766 in assay [4]; -0.073 in [5]; -0.178 in assay [6]. The z-score in [7] is 0.0903 (inactive); in [8], 0.277; in [9], 0.639; in [10] it was -0.0198 (inactive); in assay [11] it was 0.0656; in assay [12] it was -0.371 (inactive). The z-score is -0.281 (inactive) in [13]; 0.469 (inactive) in [15]; -0.106 (inactive) in assay [16]; 0.449 (inactive) in assay [17]; 0.2 (inactive) in assay [18]; 0.553 in [19]. Also, the values for the composite z-score in [14] and in assay [20] were -1.3 (inactive) and 0.0074, respectively.
For `COc1ccc(C(O)C2C=CC3C(=O)N(c4ccccc4)C(=O)C3N2Nc2ccc(C(C)C)cc2)c2ccccc12` (stereo not given), the z-score in [1] is 0.181; in [2], -0.946; in assay [3] it was 0.301; in assay [4], -0.419; in [5], 0.129; in [6] it was -0.783. Besides, the z-score in assay [7] was 0.0228 (inactive); in [8], -0.293; in [9], -0.154; in [10], -0.64 (inactive); in assay [11] it was -2.57; in [12] it was -1.62 (inactive). In addition, the z-score in [13] is -0.871 (inactive); in [15], 1.8 (inactive); in [16], 0.427 (inactive); in assay [17], 0.0571 (inactive); in [18] it was 0.313 (inactive); in assay [19] it was -0.208. The composite z-score in assay [14] is 0.183 (inactive); in assay [20], 0.349.
With `CCOC(=O)C1=CCN(S(=O)(=O)c2ccc(C)cc2)C1c1ccccc1` (stereo not given), the z-score is -0.973 in [1]; -0.205 in assay [2]; -0.535 in assay [3]; -0.455 in assay [4]; -1.21 in assay [5]; -1.62 in assay [6]. For the same compound, the z-score is -0.804 (inactive) in [7]; 0.443 in assay [8]; -0.583 in assay [9]; 0.739 (inactive) in assay [10]; -0.17 in assay [11]; 0.218 (inactive) in [12]. Moreover, the z-score in assay [13] was -0.612 (inactive); in assay [15], 0.449 (inactive); in [16], 0.58 (inactive); in [17], -0.564 (inactive); in assay [18] it was -0.359 (inactive); in [19], -1.01. Besides, the composite z-score in assay [14] was -0.551 (inactive); in assay [20], -0.0957.
Consider `[N-]=[N+]=Nc1ccccc1C[C@]1(C(=O)O)N=C(c2ccc(OCCCO)cc2)O[C@H]1c1ccccc1`, for which the z-score was 0.855 in [1]; -0.221 in assay [2]; 1.28 in assay [3]; 0.565 in [4]; 0.272 in assay [5]; -0.924 in assay [6]. The z-score in [7] is -0.297 (inactive); in assay [8] it was -0.954; in assay [9], -0.547; in assay [10] it was -0.605 (inactive); in assay [11], -0.0033; in [12] it was -1.77 (inactive). Moreover, the z-score in assay [13] was -1.1 (inactive); in [15] it was 0.258 (inactive); in [16], -0.1 (inactive); in assay [17], -0.115 (inactive); in assay [18], -0.0225 (inactive); in assay [19], -0.954. Further, the composite z-score in assay [14] is 0.502 (inactive); in assay [20], -0.0562.
With `CC(C)C(=C=CC[C@H](O)c1cccc(OCCO)c1)CCO`, the z-score in [1] is 0.211; in [2] it was 0.786; in assay [3] it was 0.401; in assay [4] it was 0.214; in assay [5], 0.292; in assay [6], 0.434. Further, the z-score was -0.599 (inactive) in [7]; 0.6 in assay [8]; -0.373 in assay [9]; 1.21 (inactive) in assay [10]; 0.934 in assay [11]; -1.47 (inactive) in assay [12]. Moreover, the z-score in [13] is 1.09 (inactive); in assay [15], -0.0464 (inactive); in assay [16], -0.661 (inactive); in assay [17], 0.353 (inactive); in assay [18] it was 0.642 (inactive); in assay [19], 0.929. Besides, the composite z-score is -0.131 (inactive) in assay [14] and -0.031 in assay [20].
Regarding `CN1C(=O)[C@@H]2[C@@H](CC(COc3ccccc3)=C([C@H](O)CCc3ccccc3)[C@@H]2CO)C1=O`, the z-score is 1.9 in assay [1]; -0.13 in assay [2]; 0.943 in assay [3]; 0.445 in assay [4]; -0.388 in assay [5]; 0.397 in assay [6]. Further, the z-score in assay [7] was 0.813 (inactive); in [8], -0.274; in assay [9], 0.472; in assay [10], -0.123 (inactive); in assay [11], 0.358; in [12] it was -3.31 (inactive). Moreover, the z-score in assay [13] was 0.0223 (inactive); in assay [15], -0.104 (inactive); in [16], -0.136 (inactive); in [17], 2.19 (inactive); in [18] it was 1.17 (inactive); in assay [19], 0.685. The composite z-score in assay [14] is -0.171 (inactive); in assay [20], 0.0178.
`C=C(COC)C(=O)CC[C@H](OC(=O)c1cccnc1)c1ccc(CO)o1`: the z-score in [1] was -0.15; in [2], -0.266; in [3], -0.53; in [4], -0.401; in [5] it was -0.535; in assay [6] it was -0.981. Also, the z-score is -0.492 (inactive) in assay [7]; 0.541 in [8]; -0.267 in assay [9]; -0.452 (inactive) in assay [10]; -0.655 in [11]; -1.29 (inactive) in assay [12]. For the same compound, the z-score in assay [13] is -0.317 (inactive); in [15] it was 0.142 (inactive); in [16] it was -0.663 (inactive); in assay [17], -0.659 (inactive); in assay [18], -0.649 (inactive); in [19] it was -0.732. The composite z-score in assay [14] was -3.37 (inactive); in assay [20], 0.0565.
